# CYP2C9 inhib = inhibitors of human CYP2C9 | AID 777 | actives 20% (n = 96,000) | P11712 | CYP2C9 Supersomes, luciferin-H conversion, luminescence | inhibition, % at 5 µM;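 active = blocking of liver enzyme CYP2C9 beyond about 50% at 5 µM, limit read from the data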
# CYP2C9 act = CYP2C9 (human) activation. P11712. recombinant CYP2C9, luciferin-H conversion, luminescence; stronger effect = higher value; factor 1 = untreated enzyme, 0 = blocked. activation factor at 5 µM. actives 1.4% (n = 96,000);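 active = activation factor of 2 or more for CYP2C9 at a 5 µM dose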
# PostGolgi ctrl = yeast control strain growth, post-Golgi counter-screen | actives 5% (n = 98,000) | efflux-deficient yeast background strain, growth absorbance A615, 16 h | inhibition, % at 10 µM
# CYP2C19 activ = cytochrome P450 2C19 (human) activation; activation factor at 5 µM; P33261; 96,000 tested, under 10 active; AID 1025; recombinant CYP2C19, luciferin-H EGE luminescence; stronger effect = higher value; 0 = fully inhibited enzyme, 1 = untreated enzyme;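 active = activation factor of at least 2 at 5 µM in the primary screen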
# Target sequence (P33261 whole entry, looked up): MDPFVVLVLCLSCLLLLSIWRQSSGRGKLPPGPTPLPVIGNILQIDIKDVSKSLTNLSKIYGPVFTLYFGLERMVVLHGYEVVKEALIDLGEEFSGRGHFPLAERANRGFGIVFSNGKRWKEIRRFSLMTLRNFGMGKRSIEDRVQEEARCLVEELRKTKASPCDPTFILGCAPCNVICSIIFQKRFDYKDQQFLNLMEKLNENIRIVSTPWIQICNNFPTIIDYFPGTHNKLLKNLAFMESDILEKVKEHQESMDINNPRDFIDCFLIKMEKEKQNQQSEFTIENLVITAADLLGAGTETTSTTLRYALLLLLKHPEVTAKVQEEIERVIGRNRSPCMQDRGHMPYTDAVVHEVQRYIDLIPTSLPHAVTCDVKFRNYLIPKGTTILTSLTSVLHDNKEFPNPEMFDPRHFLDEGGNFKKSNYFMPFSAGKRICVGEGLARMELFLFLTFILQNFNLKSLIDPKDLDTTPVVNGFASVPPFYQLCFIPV
# PostGolgi yeast = growth inhibition of a yeast mutant, post-Golgi transport screen. inhibition, % at 10 µM. AID 739. post-Golgi transport phenotypic cell assay. actives 0.9% (n = 98,000);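 also: yeast cells grown in 1536-well plates; yeast grown about 18 h at 30C before absorbance read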
# CYP2C19 inh = inhibitors of human CYP2C19 | P33261 | inhibition, % at 5 µM | AID 778 | actives 21% (n = 96,000) | CYP2C19 Supersomes, luciferin-H EGE luminescence, 30 min;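 active = CYP2C19 inhibition above a set limit at 5 µM in the primary screen, cut at about 50% in these data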
# Numbers stand for hits; . = inactive; / = no result shown. The list is not random: actives were taken first. Their share in the collection is about 32%. Rule as the data show it, unless noted: active = inhibition above about 30%; inactive = the rest.
SMILES,CYP2C9 inhib,CYP2C9 act,PostGolgi ctrl,CYP2C19 activ,PostGolgi yeast,CYP2C19 inh
CCOC(=O)N1CCN(S(=O)(=O)c2cccc3nsnc23)CC1,.,.,.,.,.,76
CCOc1cc(NC2CS(=O)(=O)CC2O)c(OCC)cc1NC(=O)c1ccccc1 (stereo unspecified),.,.,.,.,.,.
Cc1nn(C)c(C)c1S(=O)(=O)Nc1ccc2c(c1)OCO2,.,.,.,.,.,81
CC(=O)c1c(N)c(C#N)c(C)n1-c1ccc(Br)cc1,.,.,.,.,.,94
COc1ccccc1C(=O)Nc1nc2ccc(S(C)(=O)=O)cc2s1,/,/,.,/,.,/
COc1ccc(C(=O)N2CCCc3ccccc32)cc1,.,.,.,.,.,.
COc1cccc(C(=O)N2CCN(Cc3ccccc3C(F)(F)F)CC2)c1,.,.,.,.,.,95
CCOC(=O)C1=C(c2ccccc2)NC(SCC(=O)Nc2ccc(C)cc2)=C(C#N)C1c1ccco1 (stereo unspecified),65,.,.,.,.,.
COc1ccc(CNC(=O)CN(C(=O)c2ccc(CN3CCOCC3)o2)C2CCCC2)cc1,/,/,.,/,.,/
O=C(NCc1nc(-c2ccccc2)no1)c1ccc(Br)o1,.,.,.,.,.,72
COc1ccc(C(=O)c2ccc(N3CCN(C4CC(=O)NC4=O)CC3)cc2)cc1F (stereo unspecified),.,.,.,.,.,.
C(=N\Nc1nc(Nc2ccccc2)nc(N2CCOCC2)n1)/c1c[nH]c2ccccc12,87.5,.,.,.,.,99.9
N#Cc1ccccc1NC(=O)COC(=O)CSc1nc2ccccc2o1,.,.,.,.,.,.
Cc1ccc(C)c(NS(=O)(=O)c2c(C)nn(C)c2C)c1,.,.,.,.,.,.
OC1(c2ccccc2F)CCN(Cc2nnnn2CCc2ccccc2)CC1,80,.,.,.,.,65
Cc1cc(-c2ccccc2)nc(N2CCC(C(=O)NC(C)C)CC2)n1,.,.,.,.,.,.
C=CCN=C(NC#N)SCc1ccccc1,.,.,.,.,.,.
Cn1cnnc1SCC(=O)N(Cc1ccc2c(c1)OCO2)C1(C(=O)NC2CCCCC2)CCCC1,.,.,.,.,.,.
O=C(NCCc1ccccc1)c1cnc2sccn2c1=O,/,/,.,/,.,/
COc1ccc(Cn2nnnc2C(c2cccs2)N2CCN(c3ccc([N+](=O)[O-])cc3)CC2)cc1 (stereo unspecified),73.2,.,.,.,.,62.6
N#Cc1ccccc1CSc1nc(O)cc(=O)[nH]1,.,.,.,.,.,.
Cc1cc(=O)n2nc(N3CCCC(C(=O)N4CCc5ccccc54)C3)sc2n1 (stereo unspecified),57.9,.,.,.,.,.
CC(C)CC(=O)NN1CCCCC1,.,.,.,.,.,.
Cc1noc(C)c1COC(=O)Cc1ccc(Cl)cc1,55,.,.,.,.,92
Cc1nc2oc3c(NCC4CCCO4)ncnc3c2c2c1COC(C)(C)C2 (stereo unspecified),.,.,.,.,.,.
SMILES,CYP2C9 inhib,CYP2C9 act,PostGolgi ctrl,CYP2C19 activ,PostGolgi yeast,CYP2C19 inh
CCc1ccc(NC(=O)CS(=O)CC(=O)NC(C)CCc2ccco2)cc1 (stereo unspecified),/,/,.,/,.,/
CCN1CCn2c3c(c4cc(C)ccc42)CCCC31 (stereo unspecified),52,.,.,.,.,54
CCOC(=O)/C(C(C)=O)=C1\OC(=O)c2ccccc21,58,.,.,.,.,.
COc1ccc(NC(=O)CCNS(=O)(=O)c2ccc3c(c2)CCC(=O)N3)cc1,.,.,.,.,.,.
CCCCCCNc1c(C(=O)OCC)c(=O)[nH]c2ccccc12,.,.,.,.,.,.
C=CCNc1nc(NCc2ccccc2)c(C#N)c2c1CN(C)CC2,.,.,.,.,.,.
O=C(COC(=O)c1cccc(C(=O)OCC(=O)c2ccc(Br)cc2)n1)c1ccc(Br)cc1,.,.,.,.,.,.
COc1ccc(C(=O)Nn2c(SCc3ccc([N+](=O)[O-])cc3)nc3ccccc3c2=O)cc1,84,.,.,.,.,.
COc1ccc(CC(NC(C)=O)C(=O)N2CCN(C(=O)N(C(C)C)C(C)C)CC2)cc1 (stereo unspecified),.,.,.,.,.,.
CCCSc1nsc(NC(=O)C(c2ccccc2)c2ccccc2)n1,73,.,35,.,.,.
CC(C)[C@H](NC(=O)NCCc1ccc(F)cc1)C(=O)O,.,.,.,.,.,.
C=CCc1ccc(OCC(O)CN2CCCCC2C)c(OC)c1 (stereo unspecified),.,.,.,.,.,.
CCOc1cc(C)c(C(C)C)cc1S(=O)(=O)n1ccc(C)n1,.,.,.,.,.,54
Cc1ccc(S(=O)(=O)N/N=C\c2ccc([N+](=O)[O-])o2)cc1,79,.,.,.,.,.
Cc1ccc(NS(=O)(=O)c2cccc(C(=O)N3CCOCC3)c2)cc1,.,.,.,.,.,72.4
CCCN(CCC)CCCNc1ccc2nnc(-c3ccc(F)cc3)n2n1,.,.,.,.,.,.
Cc1cc(Nc2nc3ccccc3nc2Cl)n(-c2ccccc2C)n1,.,.,.,.,.,89.0
COCCn1nnnc1C(CC(C)C)N1CCN(c2cccc(OC)c2)CC1 (stereo unspecified),75,.,.,.,.,81
O=C(NC(=S)Nc1ccccc1Cl)c1csnn1,.,.,.,.,.,.
CC(=O)c1cccc(NC(=O)CN2C(=O)NC3(CCCCCCC3)C2=O)c1,.,.,.,.,.,.
Cc1c(C(=O)N2CCCC2)sc(NC(=O)c2cccs2)c1C#N,93.8,.,.,.,.,.
CCC(=O)NS(=O)(=O)c1cccnc1Nc1ccccc1Cl,69,.,.,.,.,.
Cc1cc(/C=C2\SC(=Nc3ccccc3)NC2=O)c(C)n1-c1ccc(S(N)(=O)=O)cc1,60,.,.,.,.,.
O=C(CC(=O)N/N=C/c1ccc(Cl)cc1Cl)NCc1ccccc1,.,.,.,.,.,55.3
O=C(NCc1cccs1)C1CCN(S(=O)(=O)N2CCCC2)CC1,.,.,.,.,.,.
SMILES,CYP2C9 inhib,CYP2C9 act,PostGolgi ctrl,CYP2C19 activ,PostGolgi yeast,CYP2C19 inh
O=C(Nc1nnc(-c2ccccc2Cl)o1)c1ccco1,93,.,.,.,.,.
O=C(Cn1[nH]c(=O)c2ccccc2c1=O)OCC(=O)N(Cc1ccccc1)Cc1ccccc1,.,.,.,.,.,.
Cc1ccc(-c2nn(-c3ccccc3)cc2/C=N/NC(=O)c2ccc(Br)o2)cc1,52,.,.,.,.,.
COc1ccc(OC)c(N)c1,.,.,.,.,.,.
Cc1ccc(Cn2ccc(NC(=O)c3nc4ncccn4n3)n2)cc1,.,.,.,.,.,.
CCCCC1(C)NC(=O)N(CC(=O)Nc2ccc(S(=O)(=O)N3CCOCC3)cc2)C1=O (stereo unspecified),.,.,.,.,.,.
Nn1c(SCc2nc3ccccc3[nH]2)nnc1-c1cccnc1,.,.,.,.,.,.
CCCCN(C)S(=O)(=O)c1cc(Br)cc2c1N(C(=O)C1CC1)CC2,.,.,.,.,.,86
Cc1cc(NS(=O)(=O)c2ccc(C3CCCCC3)cc2)no1,.,.,34,.,.,.
O=S(=O)(c1cccc(Cl)c1Cl)N1CCCCC1,.,2.7,.,.,.,83
